Experimental data: PubChem BioAssay (NCI)
About 83,000 compounds went through this panel and 20% of them were active in at least one assay; those are over-represented in the sample as a whole.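 Single-dose data. Exposure time 48 hours. Values below 10 considered active.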 Values without a mark were called inactive. Activity calls are given as the source filed them.

Assays:
Assay in all cases: NCI-60 one-dose screen, 48 h (100 = growth as untreated, 0 = no growth, -100 = all killed)
Conditions in all cases: 10 µM unless noted
MOLT-4 leukemia = test system: MOLT-4 leukemia
RPMI-8226 leukemia = test system: RPMI-8226 leukemia
OVCAR-8 ovarian = test system: OVCAR-8 ovarian
OVCAR-5 ovarian = test system: OVCAR-5 ovarian
OVCAR-4 ovarian = test system: OVCAR-4 ovarian
SK-OV-3 ovarian = test system: SK-OV-3 ovarian
IGROV1 ovarian = test system: IGROV1 ovarian
OVCAR-3 ovarian = test system: OVCAR-3 ovarian
HS 578T breast = test system: HS 578T breast
NCI/ADR-RES ovarian = test system: NCI/ADR-RES ovarian
BT-549 breast = test system: BT-549 breast
MDA-MB-435 melanoma = test system: MDA-MB-435 melanoma
SW-620 colon = test system: SW-620 colon
MCF7 breast = test system: MCF7 breast
HCT-116 colon = test system: HCT-116 colon
HCC-2998 colon = test system: HCC-2998 colon
KM12 colon = test system: KM12 colon
T-47D breast = test system: T-47D breast
SR leukemia = test system: SR leukemia

| SMILES | growth (MOLT-4 leukemia) | growth (RPMI-8226 leukemia) | growth (OVCAR-8 ovarian) | growth (OVCAR-5 ovarian) | growth (OVCAR-4 ovarian) | growth (SK-OV-3 ovarian) | growth (IGROV1 ovarian) | growth (OVCAR-3 ovarian) | growth (HS 578T breast) | growth (NCI/ADR-RES ovarian) | growth (BT-549 breast) | growth (MDA-MB-435 melanoma) | growth (SW-620 colon) | growth (MCF7 breast) | growth (HCT-116 colon) | growth (HCC-2998 colon) | growth (KM12 colon) | growth (T-47D breast) | growth (SR leukemia) |
| --- | --- | --- | --- | --- | --- | --- | --- | --- | --- | --- | --- | --- | --- | --- | --- | --- | --- | --- | --- |
| CC(=O)Nc1nc2c(s1)CC[C@@]1(C)C2=CC[C@H]2[C@@H]3CC[C@H](O)[C@@]3(C)CC[C@@H]21 | 50.8% | 34.1% | 80% | 92.3% | 87.4% | 81.9% | 64.3% | 13.7% | 60.5% | 45.5% | 42.6% | 5.93% (active) | 44.8% | 24.6% | 30.3% | 96% | 49.4% | – | – |
| O=C(Nc1ccc(Br)cc1)c1cc(Br)cc(Br)c1O | 62.2% | -10.1% (active) | 11.1% | 9.56% (active) | 19.7% | -11.7% (active) | 19.4% | 32.9% | 43.4% | -6.08% (active) | -28% (active) | 1.23% (active) | -15.7% (active) | 8.07% (active) | -13.9% (active) | 52.1% | -44.2% (active) | – | – |
| CCC1(C)CC(CCNCc2ccccc2O)(c2ccc(C)cc2)CCO1 (stereo not drawn) | 101% | 98.2% | 103% | 100% | 100% | 112% | 95.6% | 105% | 104% | – | 101% | 100% | 103% | 97.3% | 109% | 117% | 107% | 103% | – |
| CC(=O)Oc1ccccc1C(=O)NCCC[Se]C#N | 10.7% | 91.1% | -13.9% (active) | 83.3% | 57.2% | 32.6% | 10.8% | -5.3% (active) | 17.1% | 14.4% | -97% (active) | 3.02% (active) | 72.9% | – | 0.0792% (active) | 97.9% | 29.6% | – | – |
| CC12CCC3C(CCC4Cc5[nH]c6ccccc6c5CC43C)C1CCC2O (stereo not drawn) | 21.6% | -20% (active) | 36.9% | 122% | 51.8% | 29.5% | 50.8% | -28.3% (active) | -8.19% (active) | 38.4% | 60.4% | -25.2% (active) | 11.5% | 5.13% (active) | 23.3% | – | 23.3% | 29.2% | – |
| CCN(CCO)C(Cc1ccccc1)c1ccccc1 (stereo not drawn) | – | 98.9% | 109% | 93% | 102% | 110% | 97.4% | 109% | 105% | 94.7% | 100% | 94.4% | 96.4% | 94% | 99.3% | 96.8% | 99.4% | 111% | 116% |
| CC(=O)OCc1cc[c]([Hg][Cl])o1 | – | 26.4% | 36.8% | 43.9% | 62.9% | 71% | 11.3% | 0.253% (active) | 57.5% | 77.1% | 14.3% | 29.4% | 25.4% | 20.2% | 35.7% | 76.4% | 91.8% | 17.8% | -20.3% (active) |
| COC(=O)CCC1=C(C)c2cc3[n-]c(cc4nc(cc5[n-]c(cc1n2)c(CCC(=O)OC)c5C)C=C4C)cc3C.[Cd+2] | – | -1.53% (active) | 68.7% | 103% | 37.7% | 83.5% | 35.1% | -58.1% (active) | 39.8% | 83.5% | -31.9% (active) | 23.1% | 25.3% | 26.9% | 79.8% | 95.9% | 13.3% | 42.7% | – |
| O=[As](O)(O)c1ccccc1[As](=O)(O)O | – | 109% | 99.7% | 92.6% | – | 111% | 135% | 103% | 114% | 104% | 116% | 98.8% | 112% | 98% | 107% | – | 105% | – | 91.3% |
| O=C1C(Cl)=C(N2CCOCC2)C(=O)c2ccccc21 | – | -3.69% (active) | 68.2% | 119% | 37.7% | 110% | -47.2% (active) | -58.3% (active) | 116% | 90.9% | – | 67% | -16.5% (active) | 93.4% | – | 108% | 102% | -23% (active) | -37.1% (active) |
| ClCCN(CCCl)c1ccc(-n2cnc3c(Cl)ncnc32)cc1 | 7.06% (active) | 59.6% | 35.1% | 117% | – | 90.5% | -84.5% (active) | -35.4% (active) | 49.5% | 61% | – | 46.9% | -73.8% (active) | 25.7% | 33.6% | 82.6% | 46.3% | 41.1% | – |
| NC(=O)c1c(Br)n(C2OC(CO)C(O)C2O)c2ncnc(N)c12 (stereo not drawn) | – | – | 5.8% (active) | 24.4% | 16.1% | -8.9% (active) | -48.3% (active) | -43.3% (active) | -8.41% (active) | 8.09% (active) | -16.1% (active) | 1.13% (active) | 1.1% (active) | -18.6% (active) | 3.73% (active) | 18.4% | -8.13% (active) | -14.7% (active) | – |
| CN1CC(CNC(=O)OCc2ccccc2)CC2c3cccc4c3c(cn4C)CC21 (stereo not drawn) | – | – | 62.4% | 64.6% | – | 69% | 52.6% | 61.9% | 49.4% | 44.2% | 50% | 3% (active) | 35.9% | – | 31.7% | -66.9% (active) | 38.1% | 31.6% | – |
| Nc1nc([Se])c2ncn(C3OC(CO)C(O)C3O)c2n1 (stereo not drawn) | 7.08% (active) | 23.9% | 55.8% | 60.8% | 79.5% | 77.7% | – | 104% | 75.4% | 41.5% | 69.7% | 74.3% | 82.1% | 42.9% | 28.1% | 88.7% | 82.5% | 93.5% | – |
| CNCc1cccnc1 | – | 101% | 103% | 114% | – | 106% | 114% | 115% | 107% | 104% | 124% | 95.9% | 107% | 105% | 107% | 96.6% | 104% | 98.4% | – |
| NC(=S)c1cn(C2OC(CO)C(O)C2O)c2ncnc(N)c12 (stereo not drawn) | – | -39.8% (active) | 3.53% (active) | -29.6% (active) | -7.48% (active) | 17% | 0.391% (active) | -26.2% (active) | -25.4% (active) | -25.8% (active) | -43.1% (active) | -40.5% (active) | -27.6% (active) | 2.36% (active) | -16.3% (active) | -44.8% (active) | -14.9% (active) | -16.9% (active) | -50.4% (active) |
| COc1ccc(/C=C\c2cc(OC)c(OC)c(OC)c2)cc1NS(=O)(=O)c1ccc(Cl)cc1 | – | 64.3% | 78.5% | 83.4% | 55% | 81.9% | 61.9% | 76.6% | 67.8% | 35.2% | 83.5% | 3.63% (active) | 73.6% | – | 61.8% | – | 50.4% | 59.9% | 51.4% |
| CC12CCC3C(C=CC4=C(N)C(=O)CCC43C)C1CCC2=O (stereo not drawn) | 57.2% | – | 44% | 108% | 62% | 120% | 49.5% | 64.6% | 113% | 68.7% | 82.6% | 113% | 15.4% | -16% (active) | 6.15% (active) | 96% | 39.5% | 73.7% | – |
